Data from PubChem BioAssay (NCI).
This is part of a sample that, as a whole, favours compounds with a hit. Of some 79,000 tested, about 15% had one in any assay. Calls of active or inactive are those of the source. Cut-off read from the data, not from the text of the source: active = growth inhibition above about 70%; inactive = the rest.

What was measured:
[1] = NCI Yeast Anticancer Drug Screen. Data for the rad52 strain (AID 147);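 note: 0% = growth of vehicle-treated control cultures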; details: S. cerevisiae rad52 mutant growth inhibition, hits give high values
Outline: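 The repair-mutant yeast strain was incubated with compounds, then growth was read and inhibition derived relative to vehicle.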

[2] = NCI Yeast Anticancer Drug Screen. Data for the wt1 strain (AID 149);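 note: 0% = growth of vehicle-treated wt1 cultures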; details: S. cerevisiae wt1 strain (SPY 50644) growth inhibition, hits give high values
Outline: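 wt1 yeast, compound-treated; % growth inhibition vs vehicle control.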

[3] = NCI Yeast Anticancer Drug Screen. Data for the rad50EPP+ strain (AID 151);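 note: 0% = growth of vehicle-treated control cultures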; details: S. cerevisiae rad50 mutant strain, hits give high values
Outline: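 Vehicle-normalised growth inhibition; rad50EPP+ yeast strain, altered in DNA damage repair, compound-treated.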

[4] = NCI Yeast Anticancer Drug Screen. Data for the rad50 strain (AID 155);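 note: 0% = growth of vehicle-only cultures of the same strain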; details: S. cerevisiae rad50 strain growth inhibition, hits give high values
Outline: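 Genetically altered yeast (DNA repair pathway); compound treatment; growth inhibition vs vehicle ctrl.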

[5] = NCI Yeast Anticancer Drug Screen. Data for the mec2-1 strain (AID 157); details: S. cerevisiae mec2-1 strain, hits give high values
Outline: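 Mutant yeast (mec2-1) grown with compound; growth inhibition relative to vehicle control reported.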

[6] = NCI Yeast Anticancer Drug Screen. Data for the rad14 strain (AID 159);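 note: 0% = growth of vehicle-treated control cultures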; details: S. cerevisiae rad14 strain growth inhibition, hits give high values
Outline: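 Test compounds were applied to a repair-deficient yeast strain. Its growth was then compared with that of cultures given vehicle alone, and inhibition was expressed relative to those controls.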

[7] = NCI Yeast Anticancer Drug Screen. Data for the sgs1 mgt1 strain (AID 161);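 note: 0% = growth of cultures given vehicle only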; details: S. cerevisiae sgs1 mgt1 strain, hits give high values
Outline: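 Growth of a repair-deficient yeast mutant was monitored after compound treatment and expressed as inhibition relative to vehicle-treated cultures.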

[8] = NCI Yeast Anticancer Drug Screen. Data for the CLN2oe strain (AID 163);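 note: 0% = growth of vehicle-only control cultures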; details: S. cerevisiae CLN2oe strain, hits give high values
Outline: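 Compounds are applied to yeast harbouring a defined cell-cycle control change; reduced growth compared with vehicle-treated controls gives the value.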

[9] = NCI Yeast Anticancer Drug Screen. Data for the cln2 rad14 strain (AID 165);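 note: 0% = growth equal to vehicle treated cultures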; details: S. cerevisiae cln2 rad14 strain, hits give high values
Outline: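 Readout is yeast growth inhibition versus vehicle-treated controls, using a strain with cln2 and rad14 alterations exposed to compound.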

[10] = NCI Yeast Anticancer Drug Screen. Data for the bub3 strain (AID 167); details: S. cerevisiae bub3 mutant strain, hits give high values
Outline: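 Yeast carrying a defined mutation is treated with each compound, and growth is compared with that of vehicle-exposed cells to give inhibition.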

[11] = NCI Yeast Anticancer Drug Screen. Data for the wt2 strain (AID 169);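 note: 0% = growth of vehicle-treated yeast cultures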; details: S. cerevisiae wt2 strain growth inhibition, hits give high values
Outline: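 Against vehicle-treated controls, the growth of yeast exposed to each compound was compared, and the inhibition was recorded.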

[12] = NCI Yeast Anticancer Drug Screen. Data for the mlh1 strain (AID 171);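 note: 0% = growth of vehicle-treated control cultures of the same strain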; details: S. cerevisiae mlh1 strain growth inhibition, hits give high values
Outline: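 Measured: yeast growth. Reference: vehicle-treated controls. Organism: strain with a defined alteration affecting DNA damage repair or cell cycle control, treated with compound.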

[13] = NCI Yeast Anticancer Drug Screen. Data for the sgs1 strain (AID 173);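 note: 0% = growth of vehicle-only control cultures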; details: S. cerevisiae sgs1 mutant, hits give high values
Outline: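 Each compound was added to cultures of the altered yeast strain. Growth was recorded, and inhibition was derived by comparison with vehicle controls.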

[14] = NCI Yeast Anticancer Drug Screen. Data for the mlh1 rad18 strain (AID 175); details: S. cerevisiae mlh1 rad18 strain growth inhibition, hits give high values
Outline: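 Genetically defined yeast (DNA repair-deficient) exposed to compounds; growth inhibition determined relative to vehicle.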

[15] = NCI Yeast Anticancer Drug Screen. Data for the rad18 strain (AID 177); details: S. cerevisiae rad18 mutant growth inhibition, hits give high values
Outline: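 Vehicle-treated cultures served as the baseline for scoring compound-induced growth inhibition in DNA-repair-mutant yeast.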

[16] = at 5.0 µM (retest, dose inferred, filed as 0.5)
[17] = at 50.0 µM (retest, dose inferred, filed as 5.0)

Measured: growth inhibition

CC1CCC2(C(=O)O)CCC3(C)C(=CCC4C5(C)CC(O)C(O)C(C)(CO)C5C(O)CC43C)C2C1C (stereo unspecified)
active: [1]; at 100.0 µM 81% | [2]; at 100.0 µM 80% | [4]; [17] 88% | [4]; at 50.0 µM 76.9% | [5]; [17] 90% | [5]; at 50.0 µM 82.3% | [5]; at 100.0 µM 75% | [6]; at 100.0 µM 85% | [7]; [17] 70% | [7]; at 50.0 µM 78.7% | [8]; at 100.0 µM 78% | [9]; [17] 77% | [10]; [17] 93% | [10]; at 50.0 µM 88.9% | [10]; at 100.0 µM 95% | [11]; at 100.0 µM 96% | [12]; at 100.0 µM 95% | [13]; at 100.0 µM 95% | [14]; [17] 78% | [15]; at 100.0 µM 87%
inactive: [1]; at 1.2 µM -23% | [1]; at 3.7 µM -25% | [1]; at 11.0 µM -28% | [1]; at 33.0 µM -15% | [2]; at 1.2 µM -17% | [2]; at 3.7 µM -20% | [2]; at 11.0 µM -17% | [2]; at 33.0 µM -3% | [3]; at 1.2 µM 0% | [3]; at 3.7 µM -7% | [3]; at 11.0 µM -2% | [3]; at 33.0 µM 3% | [3]; at 100.0 µM 33% | [4]; at 1.2 µM 13% | [4]; at 3.7 µM -20% | [4]; [16] 54% | [4]; at 11.0 µM -20% | [4]; at 33.0 µM -28% | [4]; at 100.0 µM 63% | [5]; at 1.2 µM -15% | [5]; at 3.7 µM -6% | [5]; [16] -1% | [5]; at 11.0 µM -17% | [5]; at 33.0 µM -15% | [6]; at 1.2 µM -13% | [6]; at 3.7 µM -13% | [6]; at 11.0 µM -4% | [6]; at 33.0 µM 6% | [7]; [16] 16% | [8]; at 1.2 µM -6% | [8]; at 3.7 µM -4% | [8]; at 11.0 µM 3% | [8]; at 33.0 µM 7% | [9]; [16] 20% | [9]; at 50.0 µM 39.1% | [10]; at 1.2 µM -5% | [10]; at 3.7 µM -2% | [10]; [16] 16% | [10]; at 11.0 µM -1% | [10]; at 33.0 µM 13% | [11]; at 1.2 µM -2% | [11]; at 3.7 µM -2% | [11]; at 11.0 µM -1% | [11]; at 33.0 µM 21% | [12]; at 1.2 µM -29% | [12]; at 3.7 µM -8% | [12]; at 11.0 µM -20% | [12]; at 33.0 µM -2% | [13]; at 1.2 µM -4% | [13]; at 3.7 µM 9% | [13]; at 11.0 µM -10% | [13]; at 33.0 µM -17% | [14]; [16] 41% | [14]; at 50.0 µM 58.7% | [15]; at 1.2 µM -43% | [15]; at 3.7 µM -47% | [15]; at 11.0 µM -42% | [15]; at 33.0 µM -61%

O=C(Nc1cccc(C(F)(F)F)c1)Oc1ccc(Cl)cc1C(=O)c1ccccc1
active: [1]; at 11.0 µM 80% | [1]; at 100.0 µM 98% | [2]; at 11.0 µM 76% | [2]; at 33.0 µM 80% | [2]; at 100.0 µM 97% | [3]; at 100.0 µM 96% | [4]; [16] 99% | [4]; at 11.0 µM 90% | [4]; at 33.0 µM 82% | [4]; [17] 97% | [4]; at 50.0 µM 90.4% | [4]; at 100.0 µM 98% | [5]; [16] 100% | [5]; at 11.0 µM 88% | [5]; at 33.0 µM 97% | [5]; [17] 89% | [5]; at 50.0 µM 92.9% | [5]; at 100.0 µM 97% | [6]; at 100.0 µM 97% | [7]; [17] 98% | [7]; at 50.0 µM 92.9% | [8]; at 11.0 µM 74% | [8]; at 33.0 µM 85% | [8]; at 100.0 µM 97% | [9]; [17] 98% | [9]; at 50.0 µM 93% | [10]; at 11.0 µM 83% | [10]; at 33.0 µM 91% | [10]; [17] 96% | [10]; at 50.0 µM 91% | [10]; at 100.0 µM 97% | [11]; at 11.0 µM 91% | [11]; at 33.0 µM 77% | [11]; at 100.0 µM 98% | [12]; at 11.0 µM 88% | [12]; at 33.0 µM 70% | [12]; at 100.0 µM 97% | [13]; at 11.0 µM 82% | [13]; at 33.0 µM 91% | [13]; at 100.0 µM 97% | [14]; [16] 100% | [14]; [17] 93% | [14]; at 50.0 µM 91.2% | [15]; at 11.0 µM 91% | [15]; at 33.0 µM 86% | [15]; at 100.0 µM 98%
inactive: [1]; at 1.2 µM 15% | [1]; at 3.7 µM 17% | [1]; at 33.0 µM 69% | [2]; at 1.2 µM 18% | [2]; at 3.7 µM 13% | [3]; at 1.2 µM 26% | [3]; at 3.7 µM 7% | [3]; at 11.0 µM 34% | [3]; at 33.0 µM 41% | [4]; at 1.2 µM 22% | [4]; at 3.7 µM 17% | [5]; at 1.2 µM 19% | [5]; at 3.7 µM 42% | [6]; at 1.2 µM -3% | [6]; at 3.7 µM -2% | [6]; at 11.0 µM 51% | [6]; at 33.0 µM 64% | [7]; [16] -34% | [8]; at 1.2 µM 24% | [8]; at 3.7 µM 15% | [9]; [16] 31% | [10]; at 1.2 µM 10% | [10]; at 3.7 µM 24% | [10]; [16] 15% | [11]; at 1.2 µM 15% | [11]; at 3.7 µM 6% | [12]; at 1.2 µM 9% | [12]; at 3.7 µM 8% | [13]; at 1.2 µM 24% | [13]; at 3.7 µM 30% | [15]; at 1.2 µM 6% | [15]; at 3.7 µM 21%
